Where “and” joins values, the source holds several entries; their conditions need not be identical. Identical values can stand only once. Calls of active or inactive are those of the source. Where a call stands in place of a potency, no number is given. Unless noted, calls follow the shape of the dose curve; as a rule, active = well fitted curve in the direction sought with a large enough effect in the repeat runs; inconclusive = weak or mixed curves; inactive = no such curve, though single readings can be large; an effect the other way counts as inactive or inconclusive.
Key:
[1] = qHTS assay to identify small molecule antagonists of the glucocorticoid receptor (GR) signaling pathway - cell viability counter screen (AID 720693); also: nearly all actives have a fitted effect of over 55% in size; also: potency is read from the fitted curve at half-maximal effect
[2] = qHTS assay for identifying genotoxic compounds that show differential cytotoxicity against isogenic chicken DT40 cell lines with known DNA damage response pathways - Rev3 mutant cell line (AID 743014); also: nearly all actives have a fitted effect of over 55% in size
[3] = qHTS assay for identifying genotoxic compounds that show differential cytotoxicity against isogenic chicken DT40 cell lines with known DNA damage response pathways - Rad54/Ku70 mutant cell line (AID 743015); also: nearly all actives have a fitted effect of over 60% in size; also: potency is read from the fitted curve at half-maximal effect
[4] = qHTS assay to identify small molecule antagonists of the androgen receptor (AR) signaling pathway - cell viability counter screen (AID 743033; also: nearly all actives have a fitted effect of over 45% in size; also: potency is read from the fitted curve at half-maximal effect)
[5] = qHTS assay to identify small molecule antagonists of the androgen receptor (AR) signaling pathway using the MDA cell line - cell viability counter screen (AID 743041; also: nearly all actives have a fitted effect of over 45% in size; also: potency is read from the fitted curve at half-maximal effect)
Method in brief: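 Same-well cytotoxicity was assessed by CellTiter-Fluor in MDA-kb2 AR-luc cells after 16 h of compound treatment under R1881 agonism.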

[6] = qHTS assay to identify small molecule antagonists of the thyroid receptor (TR) signaling pathway - cell viability counter screen (AID 743064); also: nearly all actives have a fitted effect of over 50% in size; also: potency is read from the fitted curve at half-maximal effect
Method in brief: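 Plate GH3.TRE-Luc cells; incubate 4 h at 37 °C; add compound, then T3 to 1 nM final; incubate 23.5 h; add CellTiter-Fluor; incubate 30 min at 37 °C, 5% CO2; read fluorescence.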

[7] = qHTS assay to identify small molecule antagonists of the thyroid receptor (TR) signaling pathway (AID 743065); also: nearly all actives have a fitted effect of over 55% in size; also: potency is read from the fitted curve at half-maximal effect
Method in brief: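 GH3.TRE-Luc rat pituitary cells (two TREs driving luciferase) were dosed with compound, then stimulated with 1 nM T3 (final) for 23.5 h at 37 C. ONE-Glo luminescence was the read-out, with CellTiter-Fluor fluorescence as the cytotoxicity counter-screen.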

[8] = test system: thyroid hormone receptor (rat, GH3 cells); test: qHTS assay to identify small molecule agonists of the thyroid receptor (TR) signaling pathway (AID 743066; calls by dose curve; also: potency is read from the fitted curve at half-maximal effect)
[9] = qHTS assay to identify small molecule antagonists of the estrogen receptor alpha (ER-alpha) signaling pathway - cell viability counter screen (AID 743074; calls by dose curve;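 also: HEK293 cells carrying ER-alpha-UAS-bla reporter stimulated with 17beta-estradiol; nearly all actives have a fitted effect of over 45% in size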; also: potency is read from the fitted curve at half-maximal effect)
[10] = qHTS assay to identify small molecule antagonists of the estrogen receptor alpha (ER-alpha) signaling pathway using the BG1 cell line - cell viability counter screen (AID 743081);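 also: compound given together with 17beta-estradiol as the ER stimulus; nearly all actives have a fitted effect of over 45% in size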; also: potency is read from the fitted curve at half-maximal effect
Aromatase (Homo sapiens) = Aromatase (Homo sapiens) (UniProt P11511); test: qHTS assay to identify aromatase inhibitors (AID 743083); also: nearly all actives have a fitted effect of over 55% in size; also: potency is read from the fitted curve at half-maximal effect
Chain of Aromatase (Homo sapiens) (P11511 whole entry, looked up): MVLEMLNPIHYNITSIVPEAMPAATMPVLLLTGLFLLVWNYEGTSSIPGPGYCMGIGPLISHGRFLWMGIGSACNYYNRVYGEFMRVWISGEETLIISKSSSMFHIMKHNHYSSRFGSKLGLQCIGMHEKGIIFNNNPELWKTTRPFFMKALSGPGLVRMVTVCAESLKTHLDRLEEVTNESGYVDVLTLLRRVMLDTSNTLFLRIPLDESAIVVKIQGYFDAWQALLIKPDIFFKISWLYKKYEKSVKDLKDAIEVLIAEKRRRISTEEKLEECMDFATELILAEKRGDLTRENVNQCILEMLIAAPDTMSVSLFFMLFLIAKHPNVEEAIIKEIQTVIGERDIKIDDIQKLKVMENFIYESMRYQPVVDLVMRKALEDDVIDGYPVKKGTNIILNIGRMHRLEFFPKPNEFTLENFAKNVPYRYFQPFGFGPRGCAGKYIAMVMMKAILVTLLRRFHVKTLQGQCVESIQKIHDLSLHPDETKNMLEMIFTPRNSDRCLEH

[11] = molecular target: Estrogen receptor (Homo sapiens) (UniProt P03372); test: qHTS assay to identify small molecule agonists of the estrogen receptor alpha (ER-alpha) signaling pathway (AID 743075; calls by dose curve;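 also: HEK293 GripTite cells with ER-alpha and UAS-driven beta-lactamase reporter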; also: potency is read from the fitted curve at half-maximal effect)
Chain of Estrogen receptor (Homo sapiens) (P03372 whole entry, looked up): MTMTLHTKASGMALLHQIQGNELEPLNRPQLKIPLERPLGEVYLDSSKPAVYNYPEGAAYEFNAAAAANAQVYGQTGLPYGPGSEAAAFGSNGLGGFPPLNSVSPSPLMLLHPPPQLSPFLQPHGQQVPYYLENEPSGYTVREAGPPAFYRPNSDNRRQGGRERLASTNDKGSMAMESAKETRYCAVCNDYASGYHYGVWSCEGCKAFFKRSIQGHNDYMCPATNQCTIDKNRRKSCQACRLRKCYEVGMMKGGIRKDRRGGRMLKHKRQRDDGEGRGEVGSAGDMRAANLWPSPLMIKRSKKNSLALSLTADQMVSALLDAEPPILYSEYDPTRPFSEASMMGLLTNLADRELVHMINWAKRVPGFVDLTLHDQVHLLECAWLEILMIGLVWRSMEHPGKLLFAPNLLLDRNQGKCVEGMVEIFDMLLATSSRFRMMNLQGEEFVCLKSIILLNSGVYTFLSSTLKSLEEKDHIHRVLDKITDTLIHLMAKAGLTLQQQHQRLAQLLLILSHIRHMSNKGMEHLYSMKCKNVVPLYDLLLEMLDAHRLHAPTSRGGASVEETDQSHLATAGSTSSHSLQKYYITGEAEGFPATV

[12] = qHTS assay to identify small molecule antagonists of the estrogen receptor alpha (ER-alpha) signaling pathway using the BG1 cell line (AID 743080; calls by dose curve;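 also: BG1 cells stimulated with 17beta-estradiol alongside compound; nearly all actives have a fitted effect of over 25% in size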; also: potency is read from the fitted curve at half-maximal effect)
Method in brief: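 After 5 days in phenol-red-free 10% charcoal-stripped FBS medium, BG1-Luc-4E2 cells were seeded, left 24 h at 37 C, co-treated with compounds and 17beta-estradiol for 21.5 h, then assayed for viability and luciferase.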

[13] = molecular target: Androgen receptor (Homo sapiens) (UniProt P10275); test: qHTS assay to identify small molecule antagonists of the androgen receptor (AR) signaling pathway (AID 743035; active = well fitted inhibition curve with a large enough effect in the signal ratio in the repeat runs, not every such curve was filed as active; inconclusive = weak or mixed curves, or effect the other way; inactive = no such curve, though single readings can be large or run the other way; the % refers to the signal ratio; also: potency is read from the fitted curve at half-maximal effect)
Chain of Androgen receptor (Homo sapiens) (P10275 whole entry, looked up): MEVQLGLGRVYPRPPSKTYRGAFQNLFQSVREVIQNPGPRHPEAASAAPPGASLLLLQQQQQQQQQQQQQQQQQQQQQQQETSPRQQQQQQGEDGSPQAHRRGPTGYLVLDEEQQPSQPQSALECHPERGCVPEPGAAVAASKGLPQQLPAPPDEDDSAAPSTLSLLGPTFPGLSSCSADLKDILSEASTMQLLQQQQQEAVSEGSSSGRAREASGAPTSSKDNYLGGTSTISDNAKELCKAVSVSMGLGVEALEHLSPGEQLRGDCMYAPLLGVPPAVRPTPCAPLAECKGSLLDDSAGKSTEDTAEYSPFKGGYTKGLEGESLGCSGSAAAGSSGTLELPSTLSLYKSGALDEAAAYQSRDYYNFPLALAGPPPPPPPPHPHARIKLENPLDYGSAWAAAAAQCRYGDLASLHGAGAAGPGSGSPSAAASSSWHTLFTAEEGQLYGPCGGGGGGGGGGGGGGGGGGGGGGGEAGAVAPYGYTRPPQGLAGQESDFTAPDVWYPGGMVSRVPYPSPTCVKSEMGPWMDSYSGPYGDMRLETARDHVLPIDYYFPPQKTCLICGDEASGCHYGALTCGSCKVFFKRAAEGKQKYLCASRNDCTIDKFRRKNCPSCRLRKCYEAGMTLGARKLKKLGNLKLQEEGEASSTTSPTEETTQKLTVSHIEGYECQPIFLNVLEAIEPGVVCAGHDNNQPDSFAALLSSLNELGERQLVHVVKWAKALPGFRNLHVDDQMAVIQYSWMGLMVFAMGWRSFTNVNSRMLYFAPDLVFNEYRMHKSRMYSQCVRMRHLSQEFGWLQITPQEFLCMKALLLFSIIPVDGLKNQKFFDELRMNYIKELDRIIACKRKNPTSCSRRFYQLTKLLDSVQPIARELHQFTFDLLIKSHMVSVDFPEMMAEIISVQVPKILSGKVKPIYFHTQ
Method in brief: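 Cell line: GeneBLAzer AR-UAS-bla GripTite (HEK293). Stimulus: R1881 added after compound. Exposure: 16 h, 37C, 5% CO2. Readout: LiveBLAzer B/G FRET fluorescence after 2 h at room temperature.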

[14] = molecular target: Androgen receptor (Homo sapiens) (UniProt P10275); test: qHTS assay to identify small molecule agonists of the androgen receptor (AR) signaling pathway (AID 743036; active = well fitted activation curve with a large enough effect in the signal ratio in the repeat runs, with a control signal flat, not every such curve was filed as active; inconclusive = weak or mixed curves, or effect the other way; inactive = no such curve, though single readings can be large or run the other way; the % refers to the signal ratio)
Method in brief: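 Reporter line: GeneBLAzer AR-UAS-bla-GripTite (HEK293). Steps: plate cells, 4 h rest, add compounds, 16 h at 37C, add LiveBLAzer B/G substrate, 2 h at RT, read fluorescence.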

[15] = molecular target: Androgen receptor (Homo sapiens) (UniProt P10275); test: qHTS assay to identify small molecule agonists of the androgen receptor (AR) signaling pathway using the MDA cell line (AID 743040; also: nearly all actives have a fitted effect of over 20% in size)
Method in brief: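 Human breast carcinoma MDA-kb2 reporter cells (MMTV-luc, AR/GR elements) were treated for 16 h at 37C in 0% CO2 following a 5 h settling period. Signal was quantified by ONE-Glo luminescence.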

[16] = molecular target: Androgen receptor (Homo sapiens) (UniProt P10275); test: qHTS assay to identify small molecule antagonists of the androgen receptor (AR) signaling pathway using the MDA cell line (AID 743042; also: nearly all actives have a fitted effect of over 55% in size; also: potency is read from the fitted curve at half-maximal effect)
Method in brief: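 MDA-kb2 breast carcinoma cells carrying MMTV-luciferase (AR/GR responsive) were co-treated with compounds and the agonist R1881 for 16 h at 37C. Inhibition read as ONE-Glo luminescence; CellTiter-Fluor fluorescence measured in parallel for cytotoxicity.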

[17] = molecular target: Estrogen receptor (Homo sapiens) (UniProt P03372); test: qHTS assay to identify small molecule antagonists of the estrogen receptor alpha (ER-alpha) signaling pathway (AID 743069; active = well fitted curve in the direction sought with a large enough effect in the signal ratio in the repeat runs, not every such curve was filed as active; inconclusive = weak or mixed curves, or effect the other way; inactive = no such curve, though single readings can be large or run the other way; the % refers to the signal ratio; also: potency is read from the fitted curve at half-maximal effect)
Method in brief: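 Reporter cells (ER-alpha-bla, HEK293 background) are conditioned overnight in stripped-serum medium (2% charcoal-stripped FBS). Compound and 17beta-estradiol exposure runs 18 hr at 37C, 5% CO2.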

[18] = molecular target: Estrogen receptor (Homo sapiens) (UniProt P03372); test: qHTS assay to identify small molecule agonists of the estrogen receptor alpha (ER-alpha) signaling pathway using the BG1 cell line (AID 743079); details: BG1Luc4E2 cells, ERE-luciferase agonist, 22 h; activation: at 70.3 µM (top of the series); also: nearly all actives have a fitted effect of over 20% in size; also: potency is read from the fitted curve at half-maximal effect
[19] = qHTS assay for identifying genotoxic compounds that show differential cytotoxicity against isogenic chicken DT40 cell lines with known DNA damage response pathways - wild type cell line (AID 743012); also: nearly all actives have a fitted effect of over 60% in size; also: potency is read from the fitted curve at half-maximal effect
Method in brief: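 Quantitative HTS on parental DT40 cells: 40 h compound treatment at 37 C/5% CO2, with viability then determined by CellTiter-Glo luminescence. Values serve as the DNA repair-proficient reference for differential cytotoxicity.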

Structure (SMILES)	Potency [1]	Potency [2]	Potency [3]	Potency [4]	Potency [5]	Potency [6]	Potency [7]	Potency [8]	Potency [9]	Potency [10]	Potency (Aromatase (Homo sapiens))	Potency [11]	Potency [12]	Potency [13]	outcome [14]	outcome [15]	Potency [16]	Potency [17]	Potency [18]	Potency [19]
CCCCn1cc[n+](C)c1 (tested in a mixture with another compound)	inactive	inactive	inactive	inactive	inactive	inactive	inactive	inactive	inactive	inactive	inactive									
Brc1cccc(-c2ccccc2)c1	inactive	inactive	inactive	inactive	inactive	inactive	inactive	inactive	inactive	inactive	inactive	inactive	inactive							
CC(C)NCC(O)c1ccccc1Cl (centres undefined)	inactive	inactive	inactive	inactive	inactive	inactive	inactive	inactive	inactive	inactive	inactive	inactive	inactive	inactive	inactive	inactive	inactive	inactive	inactive	
c1csc(-c2ccc(-c3cccs3)s2)c1	inactive			inactive	inactive		inactive	61.1 µM (active)		inactive	inactive								27.3 µM (active)	68.6 µM (active)
CC(C)N(C(=O)CCl)c1ccccc1	54.9 µM (active)		9.69 µM (active) and 7.7 µM (active)			27.3 µM (active) and 34.4 µM (active)	68.6 µM (active) and 48.6 µM (active)	inactive	inactive	inactive	21.7 µM (active) and 27.3 µM (active)	inactive	54.5 µM (active) and 61.1 µM (active)	8.71 µM (active) and 6.92 µM (active)	inactive	inactive	30.6 µM (active) and 21.7 µM (active)	15.5 µM [inconclusive] (active) and 6.92 µM [inconclusive] (active)		21.7 µM (active) and 17.2 µM (active)
[O]=[Cr][O][Cr]=[O]	inactive		inactive	inactive	inactive	inactive	inactive	inactive	inactive	inactive	inactive	inactive	inactive					inactive	inactive	inactive
CC(C)C(Br)C(=O)NC(N)=O (centres undefined)	inactive	inactive	inactive	inactive	inactive	inactive	inactive	inactive		inactive	inactive	inactive	inactive					inactive	inactive	
O=[N+]([O-])c1cc(C(F)(F)F)c(Cl)c([N+](=O)[O-])c1Nc1ncc(C(F)(F)F)cc1Cl	21.9 µM (active)		137 nM (active)	0.275 µM (active)	15.4 µM (active)	5.45 µM (active)	2.17 µM (active)		49 µM (active)	68.6 µM (active)	2.73 µM (active)	49 µM [inconclusive] (active)								0.0969 µM (active)
C=CC(=C)C	inactive		24300 nM (active)	inactive		inactive	inactive	inactive	inactive	inactive	inactive	inactive						inactive		27.3 µM (active)
c1ccc2nc(N3CCNCC3)ccc2c1	inactive			inactive	inactive	29.8 µM (active)	29.8 µM (active)	inactive				inactive						inactive		29.8 µM (active)

Source: PubChem BioAssay (Tox21)
